Experimental findings from PubChem BioAssay (Tox21) are described below.

Structures are written as SMILES. Where “and” joins values, the source holds several entries; their conditions need not be identical. Identical values can stand only once. Inconclusive results are not listed. Entries that show only a call come without a potency. Where a structure was tested more than once in an assay, its records may differ in their call. Calls of active or inactive are those of the source. The call rests on the fitted dose curve; in most records, active means well fitted cell-killing curve with a large enough effect in the repeat runs; inconclusive means weak or mixed curves, or effect the other way; inactive means flat fitted curve, though single readings scatter.
Potency means the concentration at half of the fitted maximal effect.

The nature of this assay: Human pregnane X receptor (PXR) small molecule agonists, qHTS cell viability counter screen (AID 1346977). Further: nearly all actives have a fitted effect of over 50% in size. As to conditions: PXR-Luc HepG2 viability, CellTiter-Fluor, 24 h; series mostly up to 92.4 µM. An excerpt:
U.S. Tox21 Program National Center for Advancing Translational Sciences [NCATS] NIH Chemical Genomics Center [NCGC] U.S. Environmental Protection Agency [EPA] National Institutes of Environmental Health Sciences [NIEHS] National Toxicology Program [NTP] U.S. Food and Drug Administration [FDA] Tox21 Assay Overview: The human pregnane X receptor (hPXR) regulates the expression of several drug metabolizing enzymes and induction of these proteins is a major mechanism for developing drug resistance in cancer. One such key enzyme catalyzing the drug metabolism is cytochrome P450 3A4 (CYP3A4). Changes in CYP3A4 expression affect drug metabolism, thereby reducing the therapeutic efficacy and altering toxicological response to a drug and which finally causes adverse drug interaction. To screen Tox21 libraries for compounds that activate hPXR-mediated CYP3A4 gene expression, PXR-Luc HepG2 cells were used. Also cytotoxicity of the compounds was tested in parallel by measuring the cell viability using CellTiter-Fluor assay system in the same wells.
Tox21 Assay Protocol Summary: PXR-Luc HepG2 cells were dispensed at 2,000 per well in 5uL of assay medium containing 5% charcoal-stripped FBS into white solid bottom 1536-well plates (Corning Life Sciences, Corning, NY) using a Multidrop Combi (Thermo Scientific, Waltham, MA) dispenser. The assay plates were incubated at 37 C and 5% CO2 for 5hr, and then 23nL of compounds dissolved in DMSO and positive control were transferred using a Pintool station (Wako, San Diego, CA). The assay plates were incubated at 37C and 5% CO2 for 24hr. For cytotoxicity read, after 23hr incubation at 37C, 1uL CellTiter-Fluor reagent (Promega Corporation, Madison, WI) was added to each well of the assay plates using Flying Reagent Dispenser (FRD, Aurora Discovery, San Diego, CA). After 1hr incubation at 37C and 5% CO2, the fluorescence signal was quantified using a ViewLux plate reader (PerkinElmer, Shelton, CT).
Consider `CC(C)Cc1ccc(C(C)C(=O)O)cc1` (stereo not given), for which the Potency entry was “inactive”.
On to `CCCCNC(=O)NS(=O)(=O)c1ccc(N)cc1`, for which the Potency entry is “inactive”.
Turning to `O=C1OC(c2ccc(O)cc2)(c2ccc(O)cc2)c2ccccc21`, the Potency was 50.1 µM (active) and inactive.
As for `O=c1cc[nH]c(=O)[nH]1`, the entry is “inactive”; as for `CCCCOCCOCCSC#N`, “inactive”; as for `COc1cc(C=O)ccc1O`, “inactive”.
Regarding `Cc1ccc(O)c(-n2nc3ccccc3n2)c1`, the Potency result was “inactive”.
As for `COc1ccccc1NC(=O)CC(C)=O`, the entry is “inactive”; as for `CCN(CC)CCOC(=O)c1ccc(N)cc1`, “inactive”; as for `O=C(O)CCCCC1CCSS1` (stereo not given), “inactive”.
As to `CCCCOCCOCCOC(C)=O`, the Potency result was “inactive”.
Regarding `O=C1CCCCCN1`, the Potency is 7.08 µM (active) and inactive.
For `OCCCc1ccccc1`, the Potency entry is “inactive”.
Take `Cc1c(N(C)C)c(=O)n(-c2ccccc2)n1C`: the Potency entry is “inactive”.
As for `CC(=O)c1ccc(S(=O)(=O)NC(=O)NC2CCCCC2)cc1`, the entry is “inactive”; as for `O=[N+]([O-])c1ccc(O)cc1`, 44.7 µM (active) and 48.6 µM (active); as for `Nc1cccc(N)c1`, “inactive”.
Consider `CC(C)CC(C)CC(O)CC(C)C` (stereo not given), for which the Potency entry is “inactive”.
As for `CC1(C)O[C@@H]2[C@@H](CO[C@@]3(COS(N)(=O)=O)OC(C)(C)O[C@@H]23)O1`, the entry is “inactive”; as for `CC(O)COc1ccccc1` (stereo not given), “inactive”; as for `CC(=O)Oc1ccccc1C(=O)O`, “inactive”.
Regarding `CCCCCCCCCCCCCCCCCC(=O)OCC(O)CO` (stereo not given), the Potency entry is “inactive”.
`CCCCCCCCOc1ccc(C(=O)c2ccccc2)c(O)c1`: the Potency entry was “inactive”.
`CC1=NN(c2ccccc2)C(=O)C1`: the Potency entry was “inactive”.
In the case of `C[C@]12C[C@H](O)[C@H]3[C@@H](CCC4=CC(=O)CC[C@@]43C)[C@@H]1CC[C@@H]2C(=O)CO`, the Potency result is “inactive”.
Regarding `CC(C)=CCC/C(C)=C/CO`, the Potency entry is “inactive”.
Regarding `Cc1cccc(Nc2cc(Cl)nc(SCC(=O)O)n2)c1C`, the Potency entry was “inactive”.
For `CC(C)(C)CC(C)(C)c1ccc(O)c(-n2nc3ccccc3n2)c1`, the Potency entry is “inactive”.
In the case of `NC(=O)N/N=C/c1ccc([N+](=O)[O-])o1`, the Potency entry was “inactive and 27.3 µM (active) and 26.6 µM (active)”.
Regarding `COC(=O)c1ccc(C=O)cc1`, the Potency result is “inactive”.
With `C[C@]12CC[C@@H]3c4ccc(O)cc4C[C@@H](CCCCCCCCCS(=O)CCCC(F)(F)C(F)(F)F)[C@H]3[C@@H]1CC[C@@H]2O` (stereo not given in full), the Potency result is “inactive”.
As to `CCc1cc(C(N)=S)ccn1`, the Potency result is “inactive”.
With `CN(C)C=O`, the Potency entry is “inactive”.
`COc1cc(O)c(C(=O)c2ccccc2)cc1S(=O)(=O)O`: the Potency result was “inactive”.
`CCCCCCCC(=O)OCC(O)CO` (stereo not given): the Potency result is “inactive”.
As for `NC(=O)N1c2ccccc2C=Cc2ccccc21`, the entry is “inactive”.
For `C=C(C)OC(C)=O`, the Potency result was “inactive”.
Under `CCCCOC(=O)CCCCCCCCC(=O)OCCCC` stands “inactive”; under `Cc1cccc(C)c1O`, “inactive”; under `CN/C(=C\[N+](=O)[O-])NCCSCc1ccc(CN(C)C)o1`, “inactive”.
